# Bioassay records (PubChem)
# Hits are enriched below; roughly 3.3% of the tested compounds scored in any of these assays.
# PfG6PD inh – PfG6PD (Plasmodium falciparum) enzyme inhibition. AID 504690. inhibition, % at 20 µM. hit rate 0.78% among 350,000. PfGluPho enzyme, NADPH resazurin-diaphorase fluorescence;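 active = inhibition reaching at least a set limit at 20 µM in the primary screen, cut at about 59% in these data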;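 note: 0% = DMSO wells with substrate and 100% = DMSO wells lacking glucose-6-phosphate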
# UHRF1 binding – UHRF1 methyl-DNA binding inhibition | Q96T88 | UHRF1 binding to methylated oligo, TR-FRET | inhibition, % at 4.4 µM | hit rate 0.75% among 370,000 | AID 687016; in the data active = inhibition above about 21%;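 note: UHRF1 SRA domain binding a hemimethylated CpG hairpin DNA probe; 0% = median of test compound wells and 100% = reference inhibitor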
# Target sequence (Q96T88 whole entry, looked up, the tested form may be a part): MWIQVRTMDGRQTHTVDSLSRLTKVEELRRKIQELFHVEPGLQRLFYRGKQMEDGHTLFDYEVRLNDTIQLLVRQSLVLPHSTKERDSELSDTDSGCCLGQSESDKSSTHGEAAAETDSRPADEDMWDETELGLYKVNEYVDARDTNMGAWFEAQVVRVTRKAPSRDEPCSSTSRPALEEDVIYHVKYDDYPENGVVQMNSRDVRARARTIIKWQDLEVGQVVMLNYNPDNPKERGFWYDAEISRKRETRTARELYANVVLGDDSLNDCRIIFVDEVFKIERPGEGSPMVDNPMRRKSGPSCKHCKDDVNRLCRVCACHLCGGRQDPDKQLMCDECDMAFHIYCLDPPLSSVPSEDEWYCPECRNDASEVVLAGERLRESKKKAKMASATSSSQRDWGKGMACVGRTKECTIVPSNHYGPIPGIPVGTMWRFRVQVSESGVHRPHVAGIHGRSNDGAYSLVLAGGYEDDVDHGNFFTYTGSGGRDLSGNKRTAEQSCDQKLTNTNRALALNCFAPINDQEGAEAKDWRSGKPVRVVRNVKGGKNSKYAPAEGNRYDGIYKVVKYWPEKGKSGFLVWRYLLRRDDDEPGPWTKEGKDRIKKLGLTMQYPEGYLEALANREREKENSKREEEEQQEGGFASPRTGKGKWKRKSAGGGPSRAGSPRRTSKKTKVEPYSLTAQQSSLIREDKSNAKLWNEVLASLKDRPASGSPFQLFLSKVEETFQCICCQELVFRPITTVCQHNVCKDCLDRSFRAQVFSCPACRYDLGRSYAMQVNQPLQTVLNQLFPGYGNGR
# M18AAP inhibitor – PfM18AAP enzyme inhibition | recombinant PfM18AAP, H-Glu-NHMec fluorogenic cleavage | inhibition, % at 7.35 µM | hit rate 1.2% among 290,000 | AID 1822;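 active = inhibition above the campaign mean inhibition over all tested compounds plus 3 SD, cut at about 28% in these data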;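 note: 0% = plate median of test compound wells and 100% = 2 mM ZnCl2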
# PRMT1 inh – PRMT1 (human) inhibition, primary screen. Q99873. recombinant PRMT1, activity-based probe fluorescence polarization. AID 652257. hit rate 1.3% among 370,000. inhibition, % at 2.79 µM;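 active = inhibition above about 21% made by adding two undisclosed values, limit read from the data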
# MBD2 DNA inh – MBD2-methylated oligo binding inhibition; hit rate 0.31% among 370,000; TR-FRET, MBD2 binding to methylated oligonucleotide; inhibition, % at 4.4 µM; Q9UBB5; AID 686964; in the data active = inhibition above about 13%
# PfGluPho conf – PfG6PD inhibition, single-dose confirmed | shares compounds with PfG6PD inh | hit rate 34% among 2,400 | recombinant PfGluPho, NADPH-diaphorase-resazurin fluorescence | AID 504753 | inhibition, % at 20 µM;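 active = inhibition of at least 50% at 20 µM in any single replicate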;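 note: 0% = DMSO with substrate and 100% = DMSO lacking glucose-6-phosphate substrate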
# Diaph ctr 10uM – counter-screen for P. falciparum G6PD inhibitors: diaphorase inhibitors, oxidizers. diaphorase-coupled resazurin reduction, fluorescence, NADPH 10 uM. hit rate 39% among 820. shares compounds with PfG6PD inh. inhibition, % at 20 µM. AID 504862;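 active = average inhibition reaching 50% or more with the compound at 20 µM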;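 note: resorufin red fluorescence formed as diaphorase reduces resazurin using NADPH; 0% = DMSO with enzyme and 100% = DMSO without enzyme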
# Diaph ctr 30uM – diaphorase inhibition or oxidation at 30 uM NADPH; shares compounds with PfG6PD inh; Diaphorase/resazurin coupled assay, resorufin fluorescence; inhibition, % at 20 µM; hit rate 29% among 820;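 active = inhibition averaging 50% or more, tested at 20 µM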;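 note: 0% = DMSO with enzyme and 100% = DMSO wells lacking diaphorase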
# Starred values were filed as active, the others as inactive; · = no result given.
SMILES,PfG6PD inh,UHRF1 binding,M18AAP inhibitor,PRMT1 inh,MBD2 DNA inh,PfGluPho conf,others
Cc1ccccc1C(=O)N=c1c(C#N)cc2c(=O)n3cccc(C)c3nc2n1Cc1ccco1,·,·,-12.0,·,·,·,
Cc1ccc(CNC(=O)O[C@H]2CC[C@@]34CCCN3C(=O)CCC[C@H]4C2)o1,·,-0.6,·,-3.2,-0.9,·,
Cc1ccc(OCCn2c(CCNC(=O)c3ccc(F)cc3F)nc3ccccc32)cc1,·,2.6,·,-0.6,-1.1,·,
COC(=O)[C@H](CC(C)C)NC(=O)N1CCC(C)CC1,-1.3,1.0,-1.5,0.8,-2.7,·,
COc1ccc(/C=N/Nc2nncn2N)cc1Br,79.3*,7.1,28.2*,6.3,-5.1,39.7,
O=C(O)CSc1cc(NS(=O)(=O)c2ccc(Cl)cc2)c2ccccc2c1O,109.2*,-4.8,13.7,43.9*,-15.2,91.0*,Diaph ctr 10uM=55.8*;Diaph ctr 30uM=41.1
Cc1cccc[n+]1C1C(c2ccccc2)C(C#N)=C(C(=C=[N-])C#N)NC1(O)C1CC1 (stereo not drawn),-2.8,·,3.4,·,·,·,
Cc1ccsc1/C=N/NC(=O)CSCc1ccc(Cl)cc1,114.4*,-5.4,-0.4,-0.1,1.1,65.0*,Diaph ctr 10uM=78.2*;Diaph ctr 30uM=57.5*
O=[N+]([O-])c1ccc(Sc2cccc3cccnc23)cc1,113.7*,-2.5,-4.5,1.9,0.2,83.1*,Diaph ctr 10uM=77.1*;Diaph ctr 30uM=72.5*
Oc1cc(-n2cccn2)c(O)cc1-n1cccn1,102.1*,-3.8,84.8*,57.2*,-4.0,86.5*,Diaph ctr 10uM=35.8;Diaph ctr 30uM=-0.4
N#C/C(=C/c1ccc(N2CCCCCC2)o1)c1cccc(F)c1,64.9*,-0.3,1.3,18.0,-0.6,-3.8,
O=C(c1ccc2c(=O)n3c(nc2c1)CCCCC3)N1CCN(c2ccc([N+](=O)[O-])cc2)CC1,-2.8,-1.2,-6.8,-0.5,-4.9,·,
Cc1ccc(/C=N/NC(=O)c2cccc(S(=O)(=O)Nc3ccccc3Cl)c2)s1,93.8*,-2.1,-8.5,3.1,-0.1,79.7*,Diaph ctr 10uM=76.3*;Diaph ctr 30uM=61.4*
COc1ccccc1-c1ccc(OCCCN2CCC(C(O)(c3ccccc3)c3ccccc3)CC2)cc1,·,-2.7,·,-4.2,6.2,·,
CCOc1ccc(NC(=O)CCNC(=O)Cn2ccc3ccccc3c2=O)cc1,-4.7,·,0.6,·,·,·,
CON1C(=O)CN(C(C)=O)C1c1ccc(Cl)cc1Cl (stereo not drawn),-3.8,3.3,-19.2,3.5,7.1,·,
O=C(CSCc1ccc(Cl)cc1)N/N=C/c1ccco1,59.6*,-0.7,0.0,-0.3,-0.8,25.1,
COc1ccc(Br)cc1/C=N/n1c(COc2ccccc2)n[nH]c1=S,6.4,2.1,13.1,-1.7,-3.0,·,
Cc1cc(-c2ccc(Cl)cc2)c2cnn(C(C)C)c2n1,24.3,3.0,-7.8,-7.0,-1.6,·,
CN1CCSc2ccc(C(=O)NCc3ccccc3F)cc21,63.3*,0.2,7.3,12.1,-0.5,14.4,
Cc1ccc2c(c1)C1CS(=O)(=O)N(CC(C)C)CN1C2 (stereo not drawn),·,-2.4,·,0.0,-6.0,·,
Nc1nc2cc(S(=O)(=O)N3CCOCC3)ccc2o1,68.8*,0.0,·,17.0,5.8,24.9,
Nn1cnnc1N/N=C\c1ccc(-c2ccccc2[N+](=O)[O-])o1,80.5*,11.1,53.9*,5.4,-3.0,53.4*,Diaph ctr 10uM=73.6*;Diaph ctr 30uM=56.5*
CCOc1ccccc1C=NNC(=O)CCCCC(=O)NN=Cc1ccccc1OCC,124.9*,-0.7,·,-1.1,1.0,78.2*,Diaph ctr 10uM=41.1;Diaph ctr 30uM=54.3*
CC(OC(=O)c1cc(O)c2ccccc2c1O)C(=O)Nc1ccc(C(N)=O)cc1 (stereo not drawn),72.3*,-0.7,·,6.5,-13.0,32.8,
SMILES,PfG6PD inh,UHRF1 binding,M18AAP inhibitor,PRMT1 inh,MBD2 DNA inh,PfGluPho conf,others
COc1cc(CNc2ccc(N3CCCC3)cc2)cc(Cl)c1OC,75.4*,-2.4,11.3,4.5,-1.4,75.5*,Diaph ctr 10uM=7.5;Diaph ctr 30uM=14.0
Cc1ccc(/C=C/C(=O)NCc2cccs2)c(C)c1,88.2*,5.9,-0.8,3.1,0.6,28.7,
Cc1ccc2nc(Cl)c(/C=N/Nc3ccc(C(=O)O)cc3)cc2c1,60.2*,-2.4,-12.1,3.4,-3.7,31.7,
O=C1C=C(NCCc2cc(Br)c(O)c(Br)c2)C(=O)c2ncccc21,115.4*,14.5,·,12.7,-16.3,100.8*,Diaph ctr 10uM=46.4;Diaph ctr 30uM=35.0
O=C(/C=C/c1cccc(C(F)(F)F)c1)OCC(=O)N1CCN(c2ccccc2)CC1,13.6,1.8,·,-5.1,2.6,·,
Cc1cccnc1Nc1nc(-c2ccc(F)cc2)cs1,32.7,4.0,-2.2,-4.2,-2.0,·,
O=S(=O)(Nc1ccc(NS(=O)(=O)c2ccccc2)c(Cl)c1)c1ccccc1,-25.9,5.4,·,-2.3,-7.3,·,
NC(=S)NNc1cc(Cl)cc(Cl)c1,71.0*,0.5,9.9,18.0,2.5,13.8,
Cc1cccc(C)c1NC(=O)CSc1nnc(-c2ccco2)c(-c2ccco2)n1,62.9*,·,17.1,·,·,18.0,
CN(Cc1ccccc1)C(=O)CCC1CCN(C(=O)CCC(F)(F)F)CC1,3.0,1.4,5.2,-0.7,3.8,·,
Cc1c(/C=C/C(=O)c2ccc(Cl)s2)cnn1C,59.6*,-3.3,5.6,-2.5,0.0,51.6*,Diaph ctr 10uM=62.7*;Diaph ctr 30uM=38.9
CC(C)C1=CC(=Nc2ccc(S(N)(=O)=O)cc2)C=C(C(C)C)C1=O,75.6*,3.2,9.9,7.6,-1.8,35.8,
CCN(CC)c1nc(N)nc(NS(=O)(=O)c2ccc(Cl)cc2)n1,66.6*,0.2,-2.3,1.2,-6.3,57.1*,Diaph ctr 10uM=54.5*;Diaph ctr 30uM=41.9
O=C(CCCl)Nc1nc2c(s1)CCc1ccccc1-2,53.2,-2.4,1.8,3.4,-6.2,·,
CCOC(=O)c1c(OCC)[nH]c2c1cc(O)c1ccccc12,68.8*,-2.0,-0.9,12.9,-5.8,48.5*,Diaph ctr 10uM=21.0;Diaph ctr 30uM=24.8
COc1ccc(N=C2C(=S)N(c3ccc(OC)cc3)C(=NS(=O)(=O)c3ccccc3)N2c2ccccc2)cc1,83.7*,-2.3,·,0.7,-0.1,68.4*,Diaph ctr 10uM=-25.9;Diaph ctr 30uM=-16.2
CCc1c(-c2cccc(Br)c2)ncn1CCc1ccccc1OC,·,-1.2,·,-1.2,-1.8,·,
NS(=O)(=O)c1ccc(CNC(=O)C(c2ccccc2)c2ccccc2)cc1,-16.4,-2.5,-5.2,0.6,-4.7,·,
Cc1ccccc1OCC(=O)N/N=C/c1ccc(Sc2nc3ccccc3s2)o1,122.5*,-0.8,-0.4,-1.0,-1.8,58.5*,Diaph ctr 10uM=43.6;Diaph ctr 30uM=43.5
COc1ccc(CNS(=O)(=O)/C=C/c2ccc(F)cc2CNC(=O)OC(C)(C)C)cc1,·,-3.8,·,-2.8,2.8,·,
CN1CC2=Cc3ccccc3OC23Oc2ccccc2C=C3C1,119.8*,4.1,4.4,-1.1,-0.9,89.6*,Diaph ctr 10uM=86.1*;Diaph ctr 30uM=75.3*
